Assay outcomes from PubChem BioAssay.
A selection: hits, their analogues and other compounds. The true share with any hit is near 12%.
MARV entry inh – inhibitors of Marburg virus binding or cell entry; 1.8% of 300,000 active; Marburg virus pseudotyped entry inhibition, cell reporter; AID 540276; Potency, µM (series often up to 37.8 µM), actives largely listed as inhibitors; calls by dose curve; tested in HEK293 cells
CHX counter – counter-screen hit for Shiga toxin inhibitors, cycloheximide; cell reporter, cycloheximide protein synthesis inhibition counterscreen; max response, %; 12% of 300,000 active; in the data active means max response mostly above about 13%, no sharp cut-off; inactive means mostly below about 14%; further: read at 38.3 µM for the half of the compounds with a filed dose
Shiga inhibitor – Shiga toxin inhibition | Vero cells, Shiga toxin protein synthesis inhibition reporter | inhibition, % at 38.7 µM | 9.2% of 290,000 active | AID 2315; in the data active means inhibition mostly above about 28%, no sharp cut-off; inactive means mostly below about 43%
LASV entry inh – inhibitors of Lassa virus binding or cell entry | Lassa virus pseudotype entry inhibition, cell reporter | Potency, µM (titrated, usually from 37.9 µM), usual class: inhibitors | 1.2% of 300,000 active; calls by dose curve; tested in HEK293 cells; further: nearly all actives have a fitted effect of over 50% in size
Hits are given with their value; . = inactive; ? = inconclusive; / = no result shown; + = active, no number.

SMILES	MARV entry inh	CHX counter	Shiga inhibitor	LASV entry inh
O=C(Nc1ccc2c(c1)OCCO2)c1oc2ccccc2c1NC(=O)C1CC1	?	.	.	.
O=C(CSc1nnnn1C1CCCCC1)NCc1cccs1	/	.	.	/
COc1cc(CN2CCCCC2C(=O)Nc2ccc(Oc3ccccc3)nc2)ccc1O (stereo unspecified)	.	55	81	.
O=C(Cn1nc(-c2cccc(Cl)c2)ccc1=O)NCC1COCCO1 (stereo unspecified)	.	/	/	.
COCCNC(=O)c1cc(-c2cccc(OC)c2)on1	.	42.5	74.3	.
Cc1cc(Nc2nc(Cl)c(Cl)cc2Cl)n(-c2ccccc2)n1	.	.	.	.
CC(C)(C)c1ccc(NC(=S)NCc2cccs2)cc1	.	23	.	?
COc1ccc(CCNC(=O)c2oc3ccc(OC)cc3c2C)cc1	/	.	.	/
COc1ccc(/C=N/NC(=S)Nc2ccccc2)cc1COc1cccc(C)c1C	/	.	31	/
COC(=O)c1ccc(/C=C2\SC(=S)N(CCCC(=O)NCCCN3CCOCC3)C2=O)cc1	?	.	.	/
CC(C)c1onc(-c2c(Cl)cccc2Cl)c1COc1ccc(/C=C/c2cccc(C(=O)O)c2)c(Cl)c1	/	36	60	/
Cc1ccccc1C(=O)Nc1ccccn1	.	32	57	?
O=C(NCc1ccc(Cl)cc1)c1cccc2c1C(=O)N(CC1CCCO1)C2 (stereo unspecified)	/	.	.	/
COc1ccccc1CNC(=O)CCn1c(=O)c2cccn2c2cccnc21	/	/	/	.
O=C(OCc1ccccc1)c1cccnc1Cl	.	.	.	.
Cc1nnc(SCc2c(Cl)cccc2Cl)s1	.	32	60	.
COc1cc(C(=O)NC(CCSC)C(=O)OCC(=O)C(C)(C)C)cc(OC)c1OC (stereo unspecified)	/	.	53	/
COCC(C)NC(=O)c1cc(-c2ccc(O)cc2)on1 (stereo unspecified)	/	35.9	.	/
CCOC(=O)Cc1csc(NS(=O)(=O)c2ccc3ccccc3c2)n1	.	.	.	.
Cc1ccc(NC(=S)N2CCCC(c3nc4ccccc4[nH]3)C2)cc1 (stereo unspecified)	.	.	.	.
Cc1cccc(C(=O)N(C(=O)c2cccc(C)c2)N(C)C)c1	?	/	/	.
CCCc1cc(=O)oc2cc(OCc3ccc(C(=O)O)cc3)ccc12	.	46.9	129.6	.
Cc1ccc(NC(=S)N(CCCN2CCCC2)Cc2cccn2Cc2ccc(Cl)cc2)cc1Cl	8.9µM	.	.	1.1µM
CCC(C)n1c(SCc2ccc([N+](=O)[O-])cc2)nc2ccsc2c1=O (stereo unspecified)	13µM	.	.	?
CC1CN(C(=O)c2ccc(COc3ccccc3Br)o2)CC(C)O1 (stereo unspecified)	?	.	.	.
SMILES	MARV entry inh	CHX counter	Shiga inhibitor	LASV entry inh
CCN1C(=NCCCOC(C)C)N[C@H](c2ccccc2)[C@H](C(=O)OC)[C@H]1C	.	/	/	?
Cc1c(-c2nnc(SCC(=O)Nc3ccc(Cl)cc3)o2)nnn1-c1ccc(F)cc1	/	/	/	.
Cc1cccc(NC(=O)c2cccc(S(=O)(=O)NCc3ccccc3)c2)n1	.	/	/	.
Cc1ccc(NC(=O)CCSc2ccccc2)c(C)c1	/	24	55	/
O=C(Nc1ccccn1)c1onc2c1CCCC2	?	30	.	7.3µM
O=C(NC1CCCC1)c1cc(-c2ccc(Cl)c(Cl)c2)on1	.	27	45	.
CN(C)Cc1cc(C(C)(C)c2cc(CN(C)C)c(O)c(CN(C)C)c2)cc(CN(C)C)c1O	12µM	.	.	?
Cc1cccc(NCc2ccccc2O)c1	.	17.9	.	.
COC(=O)[C@@H](NC(=O)Nc1ccc2c(c1)OCCO2)C(C)C	.	.	.	.
Cc1sc2nc(SCc3ccccc3)n(Cc3ccco3)c(=O)c2c1C	?	.	.	?
Cc1cc2c(=O)n(Cc3ccco3)c(SCC(=O)c3ccc(Cl)s3)nc2s1	?	16	.	?
Cc1nnc(Sc2nc3ccccc3o2)c2ccccc12	.	25.8	.	.
CCOc1ncccc1C(=O)Nc1cccc(-c2nc3cccnc3s2)c1	.	.	.	.
Cc1ccc(S(=O)(=O)N(Cc2ccccc2)c2ccccc2C(=O)NCc2ccco2)cc1	?	25	.	?
CC(C)(C)c1ccc(N2C(=O)CSC2c2cccnc2)cc1 (stereo unspecified)	?	.	.	?
COCCNC(=S)N1CCC(C(=O)c2ccc3c(c2)OCCO3)CC1	?	45.7	.	.
Cn1c(=NC(=O)c2ccc(S(=O)(=O)N3CCCC3)cc2)sc2cc(F)ccc21	/	/	/	.
Cc1c(Cl)cccc1NC(=O)c1cc(C2CC2)on1	/	35	102	/
CC(NC(=O)C1CCN(S(=O)(=O)N2CCCCCC2)CC1)c1ccccc1 (stereo unspecified)	.	16.5	.	.
Cc1c(-c2nc(-c3ccc(C(F)(F)F)cc3)no2)n(C)oc1=O	?	70	129	?
O=S(=O)(c1cccc(-c2cn3cccnc3n2)c1)N1CCOCC1	.	.	.	.
CCCn1c(-c2ccc[nH]c2=O)nc2cc(C)c(C)cc21	.	38	72	.
Nc1cccc(-c2ccc(CO)o2)c1	/	31	68	/
CC(C)CN(C(=O)COC(=O)CN1C(=O)c2ccccc2C1=O)c1c(N)n(Cc2ccccc2)c(=O)[nH]c1=O	.	/	/	.
O=[N+]([O-])c1cccc(-c2nc(-c3ccccc3)no2)c1	.	.	49	.
SMILES	MARV entry inh	CHX counter	Shiga inhibitor	LASV entry inh
CCCNC(=O)c1noc2c1CCc1ccccc1-2	/	41.7	64.0	/
CCn1c(SCC(=O)Nc2ccc3c(c2)OCCO3)nnc1-c1ccco1	.	.	.	.
COc1ccc(/C=N/NC(=O)c2cc[n+]([O-])cc2)cc1	.	.	.	?
CCn1cc(C(=O)N2CCN(c3cccc(Cl)c3)CC2)c(=O)c2cc(S(=O)(=O)N3CCC(C)CC3)ccc21	?	/	/	.
CCc1nc(SCc2cc(=O)c3cc(C)ccc3[nH]2)n[nH]1	/	/	/	.
Fc1ccc(C(OCCN2CCN(CCCc3ccccc3)CC2)c2ccc(F)cc2)cc1	7.08µM	/	/	3.66µM
COc1ccc(Cc2nnc(-c3ccccc3)o2)cc1	.	44	43	.
Clc1ccc(-c2cnc3ccccc3n2)cc1	?	67	67	?
COCCCNC(=O)CN(c1ccc(OC)cc1)S(=O)(=O)c1ccc(NC(C)=O)cc1	.	.	.	.
CC(=O)c1cccc(NC(=O)c2ccco2)c1	.	.	.	.
O=C(Cn1cc(C(=O)c2ccccc2F)c2ccccc21)NCc1ccco1	?	.	.	.
c1ccc(-c2noc(-c3ccccc3-c3ccccc3)n2)cc1	.	.	.	.
Cc1ccsc1/C=N/NC(=O)c1ccncc1	.	.	.	.
O=C(c1cccs1)c1ccc(-c2cccs2)s1	11.2µM	30.3	.	?
O=C(CCl)Nc1cc(-c2ccccc2)nn1-c1ccccc1	5.2µM	28	.	?
CCCOc1ccc(C(=O)Nc2ccc(NC(=O)c3cccc(Cl)c3)cc2)cc1	/	/	/	.
O=C1C(=C2SCCCS2)CC/C1=C\c1ccc(F)cc1	2.5µM	31	79	1.1µM
CCc1ccccc1NC(=O)c1ccc(-c2csc(C)n2)cc1	?	27.2	53.2	.
COc1cccc(/C=N/N2C(=O)CSC2=S)c1O	?	32.0	44.9	.
Cc1cc2c(cc1Cl)N(C(=O)Nc1ccc(Oc3cccnc3C)nc1)CC2	?	/	/	11.6µM
Cc1ccc(CSc2nnc(-c3ccco3)o2)cc1	?	33	107	.
